Laboratory results from PubChem BioAssay.
Active and inactive are the calls of the source. Unless noted, the rule behind the calls is not given here.

Legend:
[1] = circadian clock period modulators, cell-based, LOPAC library, luminescence reporter (AID 2774); settings: circadian reporter cells, at 7 µM, actives lie on both sides;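 note: values are relative to mean of DMSO wells on each plate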
[2] = system: Hepatitis C virus NS3 helicase; assay: HCV NS3 helicase inhibitors, primary screen, biochemical, fluorescence polarization, LOPAC1280 library (AID 687035; in the data active = inhibition above about 37%); settings: Purified HCV NS3 helicase, Cy5-dT15 ssDNA binding fluorescence polarization; stronger effect = higher value; concentration not given here
[3] = Cy5 fluorescence quenching or enhancement artefacts, artefact control for HCV NS3 helicase inhibitor project, biochemical, LOPAC1280 (AID 687037); settings: Cy5-DNA-NS3h complex fluorescence interference counterscreen
[4] = sensitizers of A549 cells to miR-34 induction, primary screen, imaging, A549 dox-inducible miR-34, nuclei and caspase counts (AID 1347080;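 active = compounds whose cell count with miR-34 switched on is under 0.7 times the count with it off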); settings: A549 miR-34 inducible, Hoechst nuclei count, 48 h
[5] = phospholipid biosynthesis inhibitors in animal cells, primary screen, cell-based, LOPAC library, screen 4 (AID 1347384); settings: phospholipid biosynthesis inhibition screen, at 10 µM
[6] = viability rescue of complex I mutant cybrids, primary screen, cell-based, galactose medium, ATP luminescence (AID 1645843;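 active = z-score of at least 1.8 in each of two replicates, scored against plate mean and spread of sample wells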;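 note: positive z means more ATP and so rescue of galactose-driven cybrid death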); settings: complex I mutant cybrid cells, 72 h, stronger effect = higher value
[7] = stronger effect = lower value, cell number ratio, induced over uninduced
[8] = measured here: relative caspase fold change +Dox/-Dox
[9] = measured here: total cells with miR-34 induction, stronger effect = lower value
[10] = measured here: total cells without miR-34 induction

## Cn1c(=O)c2[nH]c(-c3ccccc3)nc2n(C)c1=O
[1]
  period change: 0.09 h (inactive)
[2]
  inhibition: -3% (inactive)
[3]
  fluorescence ratio (interference): 1 (inactive)
[4]; [7]
  fold change: 1.06 (inactive)
[4]; [8]
  fold change: 3.05
[4]; [9]
  cell count: 10000
[4]; [10]
  cell count: 9510
[5]
  outcome: inactive
[6]
  z-score: 1.04 (inactive)

## CC[C@@H](C)[C@H]1O[C@]2(CC[C@@H]1C)C[C@@H]1C[C@@H](C/C=C(\C)[C@@H](O[C@H]3C[C@H](OC)[C@@H](O[C@H]4C[C@H](OC)[C@@H](O)[C@H](C)O4)[C@H](C)O3)[C@@H](C)/C=C/C=C3\CO[C@@H]4[C@H](O)C(C)=C[C@@H](C(=O)O1)[C@]34O)O2
[1]
  period change: 0.095 h (inactive)
[2]
  inhibition: -2% (inactive)
[3]
  fluorescence ratio (interference): 1 (inactive)
[4]; [7]
  fold change: 0.888 (inactive)
[4]; [8]
  fold change: 0.534
[4]; [9]
  cell count: 1760
[4]; [10]
  cell count: 1980
[5]
  outcome: inactive
[6]
  z-score: -1.29 (inactive)

## COc1cc(C(O)C(=O)O)ccc1O (centres undefined)
[1]
  period change: 0.03 h (inactive)
[2]
  inhibition: -2% (inactive)
[3]
  fluorescence ratio (interference): 1 (inactive)
[4]; [7]
  fold change: 0.986 (inactive)
[4]; [8]
  fold change: 1.43
[4]; [9]
  cell count: 10600
[4]; [10]
  cell count: 10700
[5]
  outcome: inactive
[6]
  z-score: -0.02 (inactive)

## O=C1C2C=CC=CC2=NC(=S)N1CCN1CCC(=C(c2ccc(F)cc2)c2ccc(F)cc2)CC1 (centres undefined)
[1]
  period change: -0.295 h (inactive)
[2]
  inhibition: 1% (inactive)
[3]
  fluorescence ratio (interference): 1 (inactive)
[4]; [7]
  fold change: 0.996 (inactive)
[4]; [8]
  fold change: 1.03
[4]; [9]
  cell count: 9730
[4]; [10]
  cell count: 9760
[5]
  outcome: inactive
[6]
  z-score: -0.96 (inactive)

## Cc1nc(N=Nc2ccc(S(=O)(=O)O)cc2S(=O)(=O)O)c(COP(=O)(O)O)c(C=O)c1O
[1]
  period change: 0.055 h (inactive)
[2]
  inhibition: 0% (inactive)
[3]
  fluorescence ratio (interference): 1 (inactive)
[4]; [7]
  fold change: 0.994 (inactive)
[4]; [8]
  fold change: 1.49
[4]; [9]
  cell count: 9390
[4]; [10]
  cell count: 9440
[5]
  outcome: inactive
[6]
  z-score: 0.795 (inactive)

## CCNC(=O)[C@H]1O[C@@H](n2cnc3c(N)nc(NCCc4ccc(CCC(=O)O)cc4)nc32)C(O)[C@H]1O (some centres undefined)
[1]
  period change: 0.1 h (inactive)
[2]
  inhibition: 0% (inactive)
[3]
  fluorescence ratio (interference): 1 (inactive)
[4]; [7]
  fold change: 0.963 (inactive)
[4]; [8]
  fold change: 1.23
[4]; [9]
  cell count: 9660
[4]; [10]
  cell count: 10000
[5]
  outcome: inactive
[6]
  z-score: 0.485 (inactive)

## COc1ccc2c(c1)c(CC(=O)O)c(C)n2Cc1ccc(Cl)cc1
[1]
  period change: 0 h (inactive)
[2]
  inhibition: 0% (inactive)
[3]
  fluorescence ratio (interference): 1 (inactive)
[4]; [7]
  fold change: 0.957 (inactive)
[4]; [8]
  fold change: 1.52
[4]; [9]
  cell count: 8600
[4]; [10]
  cell count: 8990
[5]
  outcome: inactive
[6]
  z-score: 2.23 (active)

## CCCn1c(=O)c2[nH]c(-c3ccc(S(=O)(=O)O)cc3)nc2n(CCC)c1=O
[1]
  period change: -0.005 h (inactive)
[2]
  inhibition: 0% (inactive)
[3]
  fluorescence ratio (interference): 1 (inactive)
[4]; [7]
  fold change: 0.978 (inactive)
[4]; [8]
  fold change: 2.81
[4]; [9]
  cell count: 10100
[4]; [10]
  cell count: 10400
[5]
  outcome: inactive
[6]
  z-score: 0.43 (inactive)

## COc1ccc2c(c1)CCC1C2CC[C@@]2(C)C1CC[C@@H]2NCCCCCCN1C(=O)C=CC1=O (some centres undefined)
[1]
  period change: -0.255 h (inactive)
[2]
  inhibition: 5% (inactive)
[3]
  fluorescence ratio (interference): 0.8 (active)
[4]; [7]
  fold change: 1.05 (inactive)
[4]; [8]
  fold change: 1.05
[4]; [9]
  cell count: 9380
[4]; [10]
  cell count: 8930
[5]
  outcome: inactive
[6]
  z-score: 0.035 (inactive)

## c1cnc2c(c1)ccc1cccnc12
[1]
  period change: 0.09 h (inactive)
[2]
  inhibition: -3% (inactive)
[3]
  fluorescence ratio (interference): 1 (inactive)
[4]; [7]
  fold change: 0.996 (inactive)
[4]; [8]
  fold change: 2.62
[4]; [9]
  cell count: 2190
[4]; [10]
  cell count: 2200
[5]
  outcome: inactive
[6]
  z-score: -1.21 (inactive)

## O=C(c1cc(O)c(O)c([N+](=O)[O-])c1)c1ccccc1F
[1]
  period change: 0.055 h (inactive)
[2]
  inhibition: 5% (inactive)
[3]
  fluorescence ratio (interference): 0.9 (inactive)
[4]; [7]
  fold change: 1.18 (inactive)
[4]; [8]
  fold change: 1.45
[4]; [9]
  cell count: 7010
[4]; [10]
  cell count: 5940
[5]
  outcome: inactive
[6]
  z-score: -0.165 (inactive)

## CCCn1c(=O)c2c(ncn2C)n(CCC)c1=O
[1]
  period change: -0.02 h (inactive)
[2]
  inhibition: -3% (inactive)
[3]
  fluorescence ratio (interference): 1.1 (inactive)
[4]; [7]
  fold change: 1 (inactive)
[4]; [8]
  fold change: 1.17
[4]; [9]
  cell count: 10000
[4]; [10]
  cell count: 9990
[5]
  outcome: inactive
[6]
  z-score: 0.46 (inactive)

## C#CCn1c(=O)c2c(ncn2C)n(C)c1=O
[1]
  period change: -0.07 h (inactive)
[2]
  inhibition: -1% (inactive)
[3]
  fluorescence ratio (interference): 1 (inactive)
[4]; [7]
  fold change: 0.971 (inactive)
[4]; [8]
  fold change: 0.997
[4]; [9]
  cell count: 10100
[4]; [10]
  cell count: 10400
[5]
  outcome: inactive
[6]
  z-score: 0.15 (inactive)

## OC[C@H]1O[C@@H](n2cnc3cncnc32)[C@H](O)[C@@H]1O
[1]
  period change: 0.1 h (inactive)
[2]
  inhibition: -4% (inactive)
[3]
  fluorescence ratio (interference): 1 (inactive)
[4]; [7]
  fold change: 1.03 (inactive)
[4]; [8]
  fold change: 1.29
[4]; [9]
  cell count: 10800
[4]; [10]
  cell count: 10600
[5]
  outcome: inactive
[6]
  z-score: -0.28 (inactive)

## CCC1(O)CC2CN(CCc3c([nH]c4ccccc34)[C@@](C(=O)OC)(c3cc4c(cc3OC)N(C)C3[C@]45CCN4CC=C[C@@](CC)([C@@H](OC(C)=O)[C@]3(O)C(=O)OC)[C@H]45)C2)C1 (some centres undefined)
[1]
  period change: 0.43 h (inactive)
[2]
  inhibition: -2% (inactive)
[3]
  fluorescence ratio (interference): 1 (inactive)
[4]; [7]
  fold change: 1.18 (inactive)
[4]; [8]
  fold change: 0.644
[4]; [9]
  cell count: 1680
[4]; [10]
  cell count: 1430
[5]
  outcome: inactive
[6]
  z-score: -1.17 (inactive)

## Nc1ncnc2c1ncn2[C@@H]1O[C@H](COP(=O)(O)OP(=O)(O)OP(=O)(O)OP(=O)(O)OC[C@@H]2O[C@H](n3cnc4c(N)ncnc43)C(O)[C@@H]2O)[C@H](O)C1O (some centres undefined)
[1]
  period change: 0.05 h (inactive)
[2]
  inhibition: 3% (inactive)
[3]
  fluorescence ratio (interference): 1 (inactive)
[4]; [7]
  fold change: 0.899 (inactive)
[4]; [8]
  fold change: 1.4
[4]; [9]
  cell count: 8750
[4]; [10]
  cell count: 9730
[5]
  outcome: inactive
[6]
  z-score: 4.53 (active)

## CC(=O)N[C@H](C(=O)O)C(C)(C)SN=O
[1]
  period change: 0.185 h (inactive)
[2]
  inhibition: -4% (inactive)
[3]
  fluorescence ratio (interference): 1 (inactive)
[4]; [7]
  fold change: 1.07 (inactive)
[4]; [8]
  fold change: 1.19
[4]; [9]
  cell count: 11100
[4]; [10]
  cell count: 10400
[5]
  outcome: inactive
[6]
  z-score: -0.22 (inactive)

## COC1=C(OC)C(=O)c2ccccc2C1=O
[1]
  period change: -0.205 h (inactive)
[2]
  inhibition: -1% (inactive)
[3]
  fluorescence ratio (interference): 1 (inactive)
[4]; [7]
  fold change: 1.45 (inactive)
[4]; [8]
  fold change: 1.7
[4]; [9]
  cell count: 1290
[4]; [10]
  cell count: 890
[5]
  outcome: inactive
[6]
  z-score: -1.04 (inactive)

## N[C@@H](Cc1ccc(F)cc1)C(=O)O
[1]
  period change: -0.05 h (inactive)
[2]
  inhibition: -1% (inactive)
[3]
  fluorescence ratio (interference): 1 (inactive)
[4]; [7]
  fold change: 1.04 (inactive)
[4]; [8]
  fold change: 0.805
[4]; [9]
  cell count: 9710
[4]; [10]
  cell count: 9330
[5]
  outcome: inactive
[6]
  z-score: 0.26 (inactive)

## CNc1cc(NS(=O)(=O)c2ccc(N)cc2)nc(NC)n1
[1]
  period change: -0.065 h (inactive)
[2]
  inhibition: -3% (inactive)
[3]
  fluorescence ratio (interference): 1 (inactive)
[4]; [7]
  fold change: 1.09 (inactive)
[4]; [8]
  fold change: 0.965
[4]; [9]
  cell count: 9150
[4]; [10]
  cell count: 8390
[5]
  outcome: inactive
[6]
  z-score: 0.695 (inactive)

## O=c1[nH]c2cc(Cl)ccc2c(O)c1-c1ccc(Oc2ccccc2)cc1
[1]
  period change: -0.015 h (inactive)
[2]
  inhibition: -2% (inactive)
[3]
  fluorescence ratio (interference): 1 (inactive)
[4]; [7]
  fold change: 1.06 (inactive)
[4]; [8]
  fold change: 0.974
[4]; [9]
  cell count: 10400
[4]; [10]
  cell count: 9850
[5]
  outcome: inactive
[6]
  z-score: 0.965 (inactive)
